Laboratory results as given in ChEMBL document CHEMBL3988442, “University of Dundee, Small-Polar-MMV Screening Library” (2021).
Screen size: about 48,000 compounds; about 13,000 (27%) showed an effect of 50% or more. Some of the results follow.

Tested on: Wolbachia pipientis
Experiment: Anti-Wolbachia Cell-Based Screen
Assay type: functional
Design: scale not given: in the data most compounds retested in dose-response had high values
Conditions: 5 µM

Row | SMILES | Percent Effect
1 | CC(C)c1nccn1C1CCCN(C(=O)c2cn3cccnc3n2)C1 (stereo unspecified) | 106.5%
2 | O=C(CCC1CCCO1)NCCCO (stereo unspecified) | -3.139%
3 | Cc1nnc(NCCc2coc(-c3ccc(F)cc3)n2)c(C#N)c1C | 5.844%
4 | NCc1cn(-c2ccccc2C(=O)NCc2cccc(Cl)c2)cn1 | -5.254%
5 | CC(C)(C)OC(=O)N1CSC[C@@H]1C(=O)NCc1ccsc1 | -2.991%
6 | OCc1cc2ccccc2nc1NC1CC=CC1 | -7.436%
7 | CCN(CCC(=O)OC)C(=O)c1cccc(Cn2nc(C)cc2C)c1 | 2.618%
8 | CNC(=O)c1cccc(CNC(C)c2ccc(F)cc2N(C)C)c1 (stereo unspecified) | 2.761%
9 | COc1ccc(CN(C)CC2(O)CCNC2)cc1 (stereo unspecified) | 119.3%
10 | O=C(NCCn1cccc1)C(c1cccnc1)N1CCCC1 (stereo unspecified) | 4.567%
11 | Cc1cc(F)c2c(c1)CCCN2Cc1cc(=O)n(C)c(=O)n1C | 117.6%
12 | Cc1ncccc1NC(=O)[C@@H]1CC[C@@H]2[C@@H](CCN2Cc2cnn(C)c2)O1.O=C(O)C(F)(F)F.O=C(O)C(F)(F)F.O=C(O)C(F)(F)F | -6.669%
13 | CS(=O)(=O)N1CCCC12CCCN(S(=O)(=O)c1ccc(F)cc1)C2 (stereo unspecified) | -4.23%
14 | CCc1nc(Cn2cncc(Br)c2=O)no1 | 3.979%
15 | CS(=O)(=O)c1ccc(NC(=O)CSc2ccc3c(c2)CCC3)cc1 | 1.625%
16 | CCc1ncc(CNCc2cccnc2N(C)C)cn1 | 101.7%
17 | CCC(CC)(CNC(=O)OC(C)(C)C)NC(=O)C1CCCO1 (stereo unspecified) | -2.751%
18 | CN1CCN(C(=O)c2ncn3c2CNS(=O)(=O)c2ccccc2-3)CC1 | 3.453%
19 | COc1cccc(CN(C)C(=O)CCC(=O)c2ccc(Cl)cc2)c1OC | -4.229%
20 | Cc1nn(C)c(N(C)C)c1CNCc1cccnc1N(C)C | 64.69%
21 | Cc1cccc(C(=O)N2CCN(CCOC(C)C)CC2)n1 | 2.598%
22 | COc1c(C)cnc(CN2CCCCC2Cn2nc(C)nc2C)c1C (stereo unspecified) | 6.225%
23 | CC(NC(=O)Cn1cccn1)c1ccc2c(c1)OCCCO2 (stereo unspecified) | -3.831%
24 | COCCCNC(=O)COc1ccccc1C(F)(F)F | 10.69%
25 | Cc1nccn1-c1ccccc1CNC(=O)c1cn(CCN)nn1 | 1.636%
26 | COCCc1noc(-c2cn(Cc3ccc(OC)cc3)nn2)n1 | 3.926%

Row | SMILES | Percent Effect
27 | CCN1CCn2nc(CCC(=O)N3CCCC3)cc2C1 | 0.2115%
28 | O=C(NC1CCC1)[C@H]1C[C@@H]2CN(S(=O)(=O)c3ccccc3)C[C@H]1O2 | 5.233%
29 | CC[C@@]1(O)CCN(CCCOc2ccc(C(N)=O)cc2)C[C@H]1O | 95.4%
30 | Cc1nnc([C@]23COC[C@H]2CN(S(=O)(=O)c2cccnc2)C3)o1.O=C(O)C(F)(F)F | 103.4%
31 | CCn1cnnc1CNC(=O)N(C)Cc1ccc(Cl)cc1Cl | -3.326%
32 | CCN(Cc1ccncc1)C(=O)c1cn(CCC2CCCCC2)nn1 | 4.586%
33 | Cc1nc(CN2CCN(C)C(=O)C23CCN(C(C)C)CC3)cs1.O=C(O)C(F)(F)F | 114.4%
34 | CSc1ncccc1C(=O)NCCC(O)c1cc(C)oc1C (stereo unspecified) | -1.719%
35 | CSCC(=O)N1CCc2[nH]nc(-c3ccc4c(c3)OCO4)c2C1 | -14.59%
36 | Cc1cccc(CN2C[C@@H](CN3CCCN(C)CC3)[C@@H](CO)C2)n1 | 16.72%
37 | Cc1cc(C)n(C2CCCN(C(=O)c3ccnc(N(C)C)c3)C2)n1 (stereo unspecified) | -18.09%
38 | CCCS(=O)(=O)N1CCC2(CC1)CN(c1ccccn1)CCO2.O=C(O)C(F)(F)F | 3.761%
39 | Cc1nc(Nc2ncccn2)cc(C2CCCN2Cc2ncc[nH]2)n1 (stereo unspecified) | 97.78%
40 | CC(Nc1ccc(CC(=O)N(C)C)cc1)C(=O)N(C)CCC#N (stereo unspecified) | 3.748%
41 | Cc1cnn(CC2CCCCN2C(=O)c2cnc3n[nH]c(C)c3c2)c1 (stereo unspecified) | 131.8%
42 | Cc1ccccc1C(C(=O)N(Cc1cnn(C)c1)CC(C)C)N(C)C (stereo unspecified) | -6.978%
43 | O=C(NC1CCCC1)N1CC[C@H]2[C@H]1CCN2c1nncs1.O=C(O)C(F)(F)F | 1.453%
44 | Cl.Cn1ccnc1N1CCN(C(=O)Cc2ccc(Cl)cc2)CC1 | 89.82%
45 | Cc1ccc(OC2(C(=O)O)CCN(C(=O)c3nc(C)oc3C)CC2)cn1 | -0.6346%
46 | COc1ccc(CNC(=O)N2CCOCC2C2CC2)cc1C (stereo unspecified) | 12.32%
47 | CCn1nc(C)c(C(C)Nc2cc(C3CCNCC3)nc(C)n2)c1C (stereo unspecified) | 97.89%
48 | O=C(NCc1ccco1)[C@@H]1CCO[C@@H]2CCN(c3ccncn3)C[C@H]21.O=C(O)C(F)(F)F | -22.24%
49 | O=c1[nH]c(CCN2CCCC(Cn3cncn3)C2)nc2ccccc12 (stereo unspecified) | 2.487%
50 | O=C(CSCc1ccncc1)NCC1CCN(C2CC2)C1 (stereo unspecified) | 13.02%
51 | CC(=O)N(Cc1noc(C)n1)C1CCN(Cc2cccc(C#N)c2)C1 (stereo unspecified) | 124.3%
